About 83,000 compounds went through this panel and 20% of them were active in at least one assay; those are over-represented in the sample as a whole.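 Testing used 96-well plates and a 48-hour single-concentration exposure. Example: -40 means 40% of the starting cells died.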 Unmarked numbers belong to inactive results. Active and inactive are the calls of the source. Rule for the calls: active = growth percent below 10; inactive = the rest.
Columns and labels:
Experiment in all cases: NCI-60 one-dose screen, 48 h (100 = growth as untreated, 0 = no growth, -100 = all killed)
[1] = system: HCT-15 colon; settings: 10 µM unless noted
[2] = system: HT29 colon; settings: 10 µM unless noted
[3] = system: SNB-75 CNS; settings: 10 µM unless noted
[4] = system: SNB-19 CNS; settings: 10 µM unless noted
[5] = system: U251 CNS; settings: 10 µM unless noted
[6] = system: SK-MEL-5 melanoma; settings: 10 µM unless noted
[7] = system: UACC-62 melanoma; settings: 10 µM unless noted
[8] = system: LOX IMVI melanoma; settings: 10 µM
[9] = system: SK-MEL-28 melanoma; settings: 10 µM unless noted
[10] = system: SK-MEL-2 melanoma; settings: 10 µM unless noted
[11] = system: EKVX NSCLC; settings: 10 µM unless noted
[12] = system: SN12C renal; settings: 10 µM unless noted
[13] = system: UO-31 renal; settings: 10 µM unless noted
[14] = system: TK-10 renal; settings: 10 µM unless noted
[15] = system: ACHN renal; settings: 10 µM unless noted
[16] = system: CAKI-1 renal; settings: 10 µM unless noted
[17] = system: A498 renal; settings: 10 µM unless noted
[18] = system: CCRF-CEM leukemia; settings: 10 µM unless noted
[19] = system: MOLT-4 leukemia; settings: 10 µM unless noted
[20] = system: PC-3 prostate; settings: 10 µM unless noted

Structure (SMILES)	growth [1]	growth [2]	growth [3]	growth [4]	growth [5]	growth [6]	growth [7]	growth [8]	growth [9]	growth [10]	growth [11]	growth [12]	growth [13]	growth [14]	growth [15]	growth [16]	growth [17]	growth [18]	growth [19]	growth [20]
Cc1cc(C(=O)NN)c(C#N)c(=O)[nH]1	105%	124%	84.6%	95.3%	104%	95.7%	89.8%	97.7%	91.8%	100%	109%	88.4%	88.3%	115%	105%	96.8%	95.7%	95.9%	111%	
Cc1c(Cl)cccc1N=C=S	107%	104%	70.6%	93.5%	106%		97.4%	103%	132%	99.5%	89.1%	99.9%	81.1%	106%	99.3%	88.8%	117%	94.6%	109%	89.6%
OCCOc1ccc(-c2cc(-c3ccccn3)nc(-c3ccccn3)c2)cc1	19.1%	4.07% (active)	24.1%	20.6%	4.7% (active)		-44.8% (active)	-29.6% (active)		37.6%	18.5%	11.7%	-14.5% (active)	28%		3.07% (active)		3.02% (active)		20.1%
CCCC1OC(c2ccco2)OCC1CC (stereo not drawn)	97.2%	103%	84.2%	98.2%	94.8%		91.7%	95.1%	113%	97.7%	96.4%	98.4%	77.6%	97.1%	105%	88.2%	94.6%	93%	89.3%	92.5%
Nc1ncnc(Nc2ccccc2)n1	103%	108%	104%	109%	111%	104%	115%	104%	107%	103%	122%	105%	86.5%	110%	113%	92.7%	128%		96.2%	
Cc1ccc(/C=N/NC(N)=S)s1	109%	110%	91.2%	103%	102%		102%	101%	113%	102%	96%	99%	90.5%	105%	103%	92%	95.2%	100%	99.4%	92.2%
O=S(Cc1ccccc1)/C(=C/NC(=S)Nc1cc(Cl)ccc1Cl)c1ccccc1 (stereo not drawn)	107%	97.4%	89.9%	104%	101%	102%	98.6%	94.3%	109%	101%	99.3%	98.5%	83.9%	107%	99.9%	97.1%	101%	99.6%		
O=C(O)c1ccccc1Cc1ccc2c(c1)CCCC2	104%	107%	87.2%	102%	111%		96.4%	109%	108%	113%	119%	102%		103%	104%		107%	106%	97.9%	103%
Nc1ccc(F)c(Cl)c1F	111%	108%	89.3%	110%	116%		103%	95.3%	109%	108%	107%	104%	98.7%	108%	106%	97.5%	95%	99.4%	108%	84.1%
O=C1C=Cc2ccccc2/C1=C/c1[nH]c(=O)[nH]c1O	59.7%	37.7%	31.9%	34.1%	29.3%		24%	48.8%	30.6%	22.9%	69.6%	60.6%	52.5%	65.2%	55.3%	68.7%	32.7%	24.3%	43%	27.4%
Cc1cccc(-[n+]2noc(N)n2)c1	66.4%	102%	82.1%	81.4%	86%	97.4%	40.7%	46.9%	113%	145%	67.9%	95.7%	49.7%	124%	46.1%	59.6%	113%		72.8%	
CN1C(=O)NC(c2ccc(Cl)cc2)(c2ccc(Cl)cc2)C1=O	106%	93%	84.2%	105%	94.9%	98.9%	83.8%	96.2%	102%	80.6%	91.5%	103%	61.5%	129%	108%	92.9%	110%	-30.3% (active)	89.1%	
O=C(Nc1ccc([N+](=O)[O-])cc1)C(=O)Nc1ccc([N+](=O)[O-])cc1	101%	91.5%	116%	99.6%	81.2%	100%		94.9%	115%	97%	103%	102%	89.1%	98.5%	107%	98.1%	100%	101%	101%	
C=CC1=NC(C)(C)CC(C)O1 (stereo not drawn)	98.9%	106%	72%	99.5%		105%	100%	98.4%	96.6%	112%		99.2%	111%	106%	101%	114%	98.3%	95.7%	98.5%	102%
O=Cc1ccc(Cl)c(Cl)c1	110%	106%	88.4%	111%	104%	110%	102%	95%	107%		109%	110%	80.1%	98%	103%	111%	83.3%	97.8%	106%	
Clc1ccc(-c2noc(/C=C\c3ccccc3)n2)cc1	95%	102%	103%	102%	91.2%	97.6%	100%	97.5%	106%			105%	83.5%	115%	98.3%	96.1%	93.7%	92.3%	98.4%	
Cc1ccc(NC(=S)N2CCOCC2)cc1C	86.2%	114%	106%	94.5%		96.5%	94%	82.3%	111%	100%		99.4%	66.3%	103%	99.2%	101%	105%	109%	100%	104%
CC(=O)OCC1CCC(COC(C)=O)CC1 (stereo not drawn)	95%	68.6%	87.4%	109%	105%	103%	97.7%	94%	102%	89.8%	94.3%	110%	91.9%	89.1%			109%	115%	93.1%	

Structure (SMILES)	growth [1]	growth [2]	growth [3]	growth [4]	growth [5]	growth [6]	growth [7]	growth [8]	growth [9]	growth [10]	growth [11]	growth [12]	growth [13]	growth [14]	growth [15]	growth [16]	growth [17]	growth [18]	growth [19]	growth [20]
C[n+]1cc2cc3c(cc2c2ccccc21)OCO3	97.2%	63%	22.5%	16.1%		43.1%	72.7%	63.2%	45.6%			9.45% (active)	72%	92.8%	106%		72.8%		12.4%	51.6%
O=C(OCC1CCCO1)c1ccc([N+](=O)[O-])cc1 (stereo not drawn)	104%	108%	85.8%	102%	91.7%	104%		104%	108%	103%	106%	95.3%	86.9%	99.4%	104%	106%	82.2%	94.2%		
N#Cc1ccc(OC(=O)Nc2c(Cl)cc(Cl)cc2Cl)cc1	107%	104%	127%	99.5%	104%	97.2%	102%		104%	118%	107%	98.2%		104%	104%	89.7%	125%	99.3%	111%	
Nc1ccn(C2OC(CO)C(O)C2F)c(=O)n1 (stereo not drawn)	95.8%	79%	79.5%	90.5%	78.6%	92.5%		79.6%	60.5%	90.1%	96.4%	78.8%	76.8%	92.5%	62.1%	69.8%	88.5%	19.1%	-15.5% (active)	
C1Cc2onc(-c3noc4c3CCC4)c2C1	105%	104%	116%	98.8%	106%	102%	96.5%		111%	124%	104%	96.2%	87.9%	105%	114%	94.5%	136%	101%		
CC1CN(CCO)CC(C)O1 (stereo not drawn)	102%	114%	96.5%	102%	102%	102%	94.1%		104%	133%	102%	93.8%	90.7%	106%	107%	93.5%	114%	100%	105%	
Oc1cc(O)c2c(c1)O[C@H](c1ccc(O)c(O)c1)[C@@H](O)C2	100%	97.5%	83.6%	101%	97.9%	104%	106%	100%	110%	106%	99.4%	102%	89.5%	106%		99.4%	120%	94.4%		
C/C(O)=C(/C=N/C(=S)Nc1ccccc1)C(=O)Nc1ccccc1C	96.7%	105%	92.4%	93.9%	95.4%	93.9%		94.4%	110%	114%	96.6%	94.8%	89.7%	110%	103%	101%	86.1%	90.9%	96.9%	
CN(C)c1ccc(/C=C/C(=O)c2ccc(NC(N)=O)cc2)cc1	84.9%	95.2%	67.4%	80.1%	69%	97.6%	92.2%		104%	103%	89.3%	93.3%	68.3%	97.7%	103%	87.8%	115%	92.8%	91.7%	
NC(=O)c1cc2c3ccccc3ccn2c1-c1ccccc1	4.13% (active)	7.35% (active)	59.9%		16.1%	-34.2% (active)	31.7%	20%	105%	-7.59% (active)	14.5%	28.5%	32.2%	47.7%	23.6%	-9.87% (active)	34.4%	2.84% (active)	7.02% (active)	37.3%
CCOC(=O)c1ccc(Nc2sc(C(=O)c3ccc(Br)cc3)c(N)c2C#N)cc1	27%	2.05% (active)	-18.6% (active)	62.5%		12.6%	36.7%	38.8%	36.3%	21.7%		43.9%	25.6%	42.4%	44%	10.7%	-8.46% (active)	12.8%	33.5%	17.5%
O=S(=O)(O)C(C(I)I)S(=O)(=O)O	110%	118%	98.3%	113%	96.3%		110%	101%	114%	109%	112%	110%	89.6%	111%		100%	106%	105%	103%	
CN(C)c1ccc(O)c2c1CC1CC3C(N(C)C)C(=O)C(C(N)=O)=C(O)C3(O)C(=O)C1=C2O (stereo not drawn)	25.4%	57.5%	55.8%	55.5%	25.7%	25.6%	29%	29.3%	47.4%	17.6%		35.6%	23.6%		35.5%	-3.07% (active)	26.2%		79.1%	
CCN1CCCC(N2c3ccccc3Sc3ccccc32)C1 (stereo not drawn)	102%	89.3%	92.8%	110%	94.6%	97%	104%	91.2%	105%	97.4%	116%	101%	79.1%	78.8%	98.5%		100%		96.3%	
COc1cc2c(c(OC)c1OC)-c1ccc(SC)c(=O)cc1[C@@H](NC1OC(CO)C(O)C(O)C1O)CC2 (stereo partly drawn)	14.8%	0.658% (active)	24.9%	71.5%		-18.3% (active)	43.3%	22.3%	61.1%	4.69% (active)		33.6%	34.4%	42.1%	27.2%		-14.3% (active)	4.92% (active)	1.36% (active)	15.7%
O=S(=O)(c1ccc(NC(=S)NCc2cccnc2)cc1)N1CCCCC1	57.2%	55.2%	78.4%	60.6%		74.2%	93.7%	56.5%	92.6%	41.6%		36.1%	70.7%	112%	86.9%	29.1%	97.3%	29%	47.3%	25.3%
Cn1c(=O)c2nc3c(=O)n(C)c(=O)n(C)c3nc2n(C)c1=O	109%	109%	92.4%	92.3%	103%	106%	94.4%	105%	122%	110%	93.9%	106%	82.1%	128%	101%		126%	104%	84.9%	
CCCCCCCCNC(=O)C(C)C	106%	95.5%	91.2%	101%	101%	103%	96%	98%	101%		99.9%	95.8%	99.1%	98.5%	108%	99.1%	81.5%	102%	107%	

Source: PubChem BioAssay (NCI)
